Results: PubChem BioAssay AID1159580 (chemical genetic matrix, 2015)
Out of some 5,500 compounds screened, about 2,000 (36%) were called active. Another 18% or so got no clear call; they are omitted. No stated cut-off is given here; in the data, active means normalized growth mostly below about 0.91 (no sharp cut-off); inconclusive means no clear call, values can overlap the other calls; inactive means mostly above about 0.92. Some of the results follow.

Test: chemical genetic growth profiling, strain panel (AID 1159580);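 further: tested at 20 µM; growth read once vehicle control cultures reached saturation at 30 °C; 1 = growth at the plate median or of vehicle wells; lower values mean less growth of the strain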
Conditions: S. cerevisiae deletion strains, growth OD
[1] = locus YAL040C, strain CLN3, hits give low values
[2] = locus YCL061C, strain MRC1 (second series), hits give low values
[3] = locus YDR363W, strain ESC2, hits give low values
[4] = locus YER002W, strain NOP16, hits give low values
[5] = locus YGR229C, strain SMI1, hits give low values
[6] = locus YMR307W, strain GAS1, hits give low values
[7] = locus YNL175C, strain NOP13, hits give low values
[8] = locus YNL197C, strain WHI3, hits give low values
[9] = locus YNL224C, strain SQS1, hits give low values
[10] = locus YOR083W, strain WHI5 (second series), hits give low values

Measured: normalized growth

CN[C@H](CC(C)C)C(=O)N[C@H]1C(=O)N[C@@H](CC(N)=O)C(=O)N[C@H]2C(=O)N[C@H]3C(=O)N[C@H](C(=O)N[C@H](C(=O)O)c4cc(O)cc(O)c4-c4cc3ccc4O)[C@H](O)c3ccc(c(Cl)c3)Oc3cc2cc(c3O[C@@H]2O[C@H](CO)[C@@H](O)[C@H](O)[C@H]2O[C@H]2C[C@](C)(N)[C@H](O)[C@H](C)O2)Oc2ccc(cc2Cl)[C@H]1O
inactive: [1] 0.985 | [2] 1.01 | [3] 1.01 | [4] 1.01 | [5] 1.03 | locus YMR263W, strain SAP30, hits give low values 0.997 | [6] 1 | locus YNL153C, strain GIM3, hits give low values 0.984 | [7] 1.01 | [8] 1.03 | [9] 0.991 | [10] 0.985

CCCN(CCC)CCc1cccc2c1CC(=O)N2
inactive: locus YAL021C, strain ccr4, hits give low values 0.978 | locus YAL026C, strain drs2, hits give low values 0.979 | locus YAL030W, strain snc1, hits give low values 0.981 | [1] 1.03 | locus YBL061C, strain skt5, hits give low values 0.963 | locus YBR009C, strain hhf1, hits give low values 0.984 | locus YBR023C, strain chs3, hits give low values 0.962 | locus YBR171W, strain sec66, hits give low values 0.96 | locus YBR231C, strain swc5, hits give low values 0.99 | locus YBR279W, strain paf1, hits give low values 0.977 | locus YCL011C, strain gbp2, hits give low values 0.981 | locus YCL016C, strain dcc1, hits give low values 0.964 | [2] 0.997 | locus YCL061C, strain MRC1, hits give low values 0.965 | locus YCL069W, strain vba3, hits give low values 0.966 | locus YCR088W, strain abp1, hits give low values 0.969 | locus YDL005C, strain med2, hits give low values 0.977 | locus YDL040C, strain nat1, hits give low values 0.977 | locus YDR001C, strain nth1, hits give low values 0.968 | locus YDR069C, strain doa4, hits give low values 0.983 | locus YDR137W, strain rgp1, hits give low values 0.951 | locus YDR159W, strain sac3, hits give low values 0.966 | locus YDR195W, strain ref2 0.949 | locus YDR297W, strain sur2, hits give low values 0.978 | locus YDR334W, strain swr1, hits give low values 0.954 | locus YDR335W, strain msn5, hits give low values 0.969 | [3] 1.03 | locus YDR392W, strain spt3, hits give low values 0.96 | locus YEL003W, strain gim4, hits give low values 0.973 | locus YEL037C, strain rad23, hits give low values 0.971 | locus YEL061C, strain CIN8 (second series), hits give low values 0.981 | [4] 1.02 | locus YER015W, strain faa2, hits give low values 0.987 | locus YER016W, strain bim1, hits give low values 0.975 | locus YER111C, strain swi4, hits give low values 0.955 | locus YER155C, strain BEM2 (second series), hits give low values 0.959 | locus YFR010W, strain ubp6, hits give low values 0.967 | locus YGL167C, strain pmr1, hits give low values 0.963 | locus YGL173C, strain kem1, hits give low values 0.969 | locus YGL227W, strain vid30, hits give low values 0.972 | locus YGL240W, strain doc1, hits give low values 0.991 | locus YGL253W, strain hxk2, hits give low values 0.993 | locus YGR078C, strain PAC10, hits give low values 0.988 | [5] 1.04 | locus YHR013C, strain ard1, hits give low values 0.94 | locus YHR027C, strain rpn1, hits give low values 0.959 | locus YHR030C, strain SLT2, hits give low values 0.947 | locus YHR079C, strain IRE1, hits give low values 0.941 | locus YHR142W, strain chs7, hits give low values 0.952 | locus YJL092W, strain hpr5, hits give low values 0.966 | locus YJL095W, strain BCK1 (second series), hits give low values 0.972 | locus YJL095W, strain BCK1, hits give low values 1.01 | locus YJL115W, strain asf1, hits give low values 0.958 | locus YJL129C, strain trk1, hits give low values 0.973 | locus YJL154C, strain vps35, hits give low values 0.974 | locus YJL164C, strain tpk1, hits give low values 0.981 | locus YJL166W, strain qcr8, hits give low values 0.988 | locus YJL187C, strain SWE1, hits give low values 0.976 | locus YJR066W, strain TOR1, hits give low values 0.94 | locus YJR075W, strain HOC1, hits give low values 1.01 | locus YKL160W, strain elf1, hits give low values 0.978 | locus YKR026C, strain gcn3, hits give low values 0.968 | locus YKR091W, strain srl3, hits give low values 0.983 | locus YLL001W, strain dnm1, hits give low values 0.977 | locus YLL026W, hits give low values 0.981 | locus YLL041C, strain sdh2, hits give low values 0.974 | locus YLR027C, strain aat2, hits give low values 0.972 | locus YLR113W, strain HOG1, hits give low values 1.03 | locus YLR221C, strain rsa3, hits give low values 0.975 | locus YLR258W, strain gsy2, hits give low values 0.979 | locus YLR262C, strain YPT6 (second series), hits give low values 0.976 | locus YLR320W, strain mms22, hits give low values 0.969 | locus YLR342W, strain FKS1, hits give low values 0.981 | locus YLR357W, strain rsc2, hits give low values 0.961 | locus YLR370C, strain arc18, hits give low values 0.96 | locus YLR384C, strain iki3, hits give low values 0.969 | locus YML120C, strain ndi1, hits give low values 0.972 | locus YMR058W, strain fet3, hits give low values 0.977 | locus YMR125W, strain sto1, hits give low values 0.967 | locus YMR129W, hits give low values 0.969 | locus YMR205C, strain PFK2, hits give low values 0.965 | locus YMR231W, strain pep5, hits give low values 0.975 | [6] 0.95 | locus YNL071W, strain lat1, hits give low values 0.984 | locus YNL128W, strain TEP1, hits give low values 0.989 | [7] 1.01 | locus YNL183C, strain NPR1, hits give low values 0.966 | [8] 0.999 | locus YNL209W, strain ssb2, hits give low values 0.97 | [9] 0.988 | locus YNL248C, strain rpa49, hits give low values 0.955 | locus YNL322C, strain KRE1 (second series), hits give low values 0.985 | locus YNL322C, strain KRE1, hits give low values 1.01 | locus YNR049C, strain mso1, hits give low values 0.966 | locus YOR001W, strain rrp6, hits give low values 0.972 | locus YOR070C, strain gyp1, hits give low values 0.974 | locus YOR080W, strain dia2, hits give low values 0.957 | [10] 1 | locus YOR083W, strain WHI5, hits give low values 0.975 | locus YOR106W, strain vam3, hits give low values 0.977 | locus YOR231W, strain MKK1, hits give low values 0.978 | locus YOR265W, strain rbl2, hits give low values 0.972 | locus YOR270C, strain vph1, hits give low values 0.944 | locus YOR290C, strain snf2, hits give low values 0.953 | locus YPL051W, strain arl3, hits give low values 0.975 | locus YPL078C, strain atp4, hits give low values 0.969 | locus YPL106C, strain sse1, hits give low values 0.99 | locus YPL240C, strain hsp82, hits give low values 0.976 | locus YPL241C, strain CIN2, hits give low values 1 | locus YPL256C, strain CLN2, hits give low values 0.943
